Reference: ChEMBL document CHEMBL3988442, “University of Dundee, Small-Polar-MMV Screening Library” (2021)
Hit rate of the full screen: of about 66,000 compounds, about 960 (1.5%) showed an effect of 50% or more. Shown is part of a subset that was picked to be rich in strong results.

Tested on: Trypanosoma brucei
Assay: Trypanosoma brucei 72 hour study
Assay type: functional, organism-based
Set-up: scale not given: in the data most compounds retested in dose-response had high values

Q: How did the “Percent Effect” value (30 µM, 30.03 µM) turn out when `Cc1sc(CN)nc1-c1ccc(Cl)cc1.Cl` was run?
A: The value was -33.68%.

Q: Which “Percent Effect” value (10 µM) does the source give for `O=C(NCCCNc1ccc(C(F)(F)F)cn1)c1ccc(F)cc1` here?
A: The value was -67.47%.

Q: With `Cc1nc(C)c(CCN2CCC(Oc3ccccc3F)CC2)s1` as the compound, how does the “Percent Effect” value (30.3 µM, […]) read?
A: The value was 55.32%.

Q: `Cc1nc(CCN2CCC(Oc3ccccc3F)CC2)c(C)s1` was tested. Which “Percent Effect” value (30.3 µM, […]) did it give?
A: Its value is 14.09%.

Q: How did the “Percent Effect” value (30.3 µM, […]) turn out when `Cc1nc(CCN2CCC(Oc3ccccc3F)CC2)cs1` was run?
A: The value was -2.649%.

Q: How did the “Percent Effect” value (30 µM, 30.03 µM) turn out when `O=C(O)C(F)(F)F.O=C(O)C(F)(F)F.O=C1NC2(CCN(Cc3ccsc3)CC2)CC1c1ccncc1` (centres undefined) was run?
A: Its value is 34.47%.

Q: For `CC(C)n1c(=O)nc2n1C(=O)N(c1ccc(F)cc1)C2`, which “Percent Effect” value (30 µM, 30.03 µM) is on record?
A: The value was 24.9%.

Q: For `COc1cc(Cl)cc(CN2CCCC(N3CCCC3)C2)c1OC` (centres undefined), which “Percent Effect” value (30 µM, 30.03 µM) is on record?
A: Its value is -17.8%.

Q: Which “Percent Effect” value (30 µM, 30.03 µM) does the source give for `c1cnc(-c2nc(CN3CCn4c(nnc4C4CC4)C3)cs2)nc1` here?
A: Its value is 1.717%.

Q: `c1sc(C2CCCCC2)nc1CN1CCn2c(nnc2C2CC2)C1` was tested. Which “Percent Effect” value (30.3 µM, […]) did it give?
A: The value was 99.05%.

Q: With `c1sc(C2CCCC2)nc1CN1CCn2c(nnc2C2CC2)C1` as the compound, how does the “Percent Effect” value (30 µM, 30.03 µM) read?
A: The value was -23.12%.

Q: For `Cc1csc(C(=O)N2CCCC(c3[nH]ncc3S(C)(=O)=O)C2)c1` (centres undefined), which “Percent Effect” value (30.3 µM, […]) is on record?
A: Its value is 68.17%.

Q: How did the “Percent Effect” value (30.3 µM, […]) turn out when `Cc1ccsc1C(=O)N1CCCC(c2[nH]ncc2S(C)(=O)=O)C1` (centres undefined) was run?
A: The value was -15.29%.

Q: `Cc1ccc(C(=O)N2CCCC(c3[nH]ncc3S(C)(=O)=O)C2)s1` (centres undefined) was tested. Which “Percent Effect” value (30.3 µM, […]) did it give?
A: Its value is -30.56%.

Q: For `COCCN1CCC2(CC1)CN(C(=O)c1cccs1)CCO2.O=C(O)C(F)(F)F`, which “Percent Effect” value (30.3 µM, […]) is on record?
A: The value was -16.53%.

Q: With `CN(C)CCO[C@H]1CN(C(=O)c2cccs2)[C@@H]2COC[C@H]12.O=C(O)C(F)(F)F` as the compound, how does the “Percent Effect” value (30 µM, 30.03 µM) read?
A: The value was 4.197%.

Q: With `CC(C)Sc1ccc(C(C)Nc2nc3c(cnn3C)c(=O)[nH]2)cc1` (centres undefined) as the compound, how does the “Percent Effect” value (30.3 µM, […]) read?
A: Its value is 62.45%.

Q: How did the “Percent Effect” value (30.3 µM, […]) turn out when `CC(Nc1nc2c(cnn2C)c(=O)[nH]1)c1ccc2c(c1)CCCC2` (centres undefined) was run?
A: Its value is 35.38%.

Q: How did the “Percent Effect” value (30.3 µM, […]) turn out when `CC(Nc1nc2c(cnn2C)c(=O)[nH]1)c1ccc(F)cc1` (centres undefined) was run?
A: Its value is -23.37%.

Q: How did the “Percent Effect” value (30.3 µM, […]) turn out when `CCC(=O)Nc1ccc(C(C)Nc2nc3c(cnn3C)c(=O)[nH]2)cc1` (centres undefined) was run?
A: The value was 99.39%.

Q: How did the “Percent Effect” value (30 µM, 30.03 µM) turn out when `Cc1ccc(C(C)N(C)Cc2nc3c(cnn3C)c(=O)[nH]2)cc1` (centres undefined) was run?
A: The value was 18.7%.

Q: With `CC(Nc1nc2c(cnn2C)c(=O)[nH]1)c1ccccn1` (centres undefined) as the compound, how does the “Percent Effect” value (30.3 µM, […]) read?
A: Its value is -31.46%.

Q: Which “Percent Effect” value (30 µM, 30.03 µM) does the source give for `CSCC[C@H](N)c1nnc(SCC(=O)Nc2ccc(Br)cc2)o1.Cl` here?
A: The value was -43.15%.

Q: Which “Percent Effect” value (30.3 µM, […]) does the source give for `CC(CNC(=O)c1ccc(F)cc1I)N1CCCC1` (centres undefined) here?
A: Its value is 0.5476%.

Q: Which “Percent Effect” value (30.3 µM, […]) does the source give for `COCCC(=O)NCCn1nc(C2CCNC2)c2cccnc21.Cl` (centres undefined) here?
A: Its value is -11.01%.

Q: With `Cc1nc(CN2CCC(O)(c3ccccc3F)CC2)c2ccccn12.O=C(O)CC(O)(CC(=O)O)C(=O)O` as the compound, how does the “Percent Effect” value (30.3 µM, […]) read?
A: The value was -5.12%.

Q: `Cc1cccc(C)c1NC(=O)c1cc(S(N)(=O)=O)c(C)o1` was tested. Which “Percent Effect” value (30 µM, 30.03 µM) did it give?
A: The value was -12.34%.

Q: Which “Percent Effect” value (30 µM, 30.03 µM) does the source give for `CC1(C(=O)NCc2cccnc2Oc2ccc(F)c(F)c2)CCCNC1` (centres undefined) here?
A: The value was -31.1%.

Q: Which “Percent Effect” value (30 µM, 30.03 µM) does the source give for `Cc1cc(CNC(=O)NCCOc2ccc(F)c(F)c2)on1` here?
A: The value was -38.02%.

Q: `Cc1nccc(CNC(=O)NCCOc2ccc(F)c(F)c2)n1` was tested. Which “Percent Effect” value (30.3 µM, […]) did it give?
A: Its value is 8.406%.

Q: `Cn1cc(CNC(=O)NCCOc2ccc(F)c(F)c2)cn1` was tested. Which “Percent Effect” value (30 µM, 30.03 µM) did it give?
A: Its value is -10%.

Q: With `Cc1nc(C2(O)CCCNCC2)sc1CCOc1ccc(F)c(F)c1.Cl` (centres undefined) as the compound, how does the “Percent Effect” value (30.3 µM, […]) read?
A: The value was 101.7%.

Q: `CCC(CN1CCCC1)NC(=O)Cc1c(C)[nH]c2c(C)cc(C)cc12.O=C(O)CC(O)(CC(=O)O)C(=O)O` (centres undefined) was tested. Which “Percent Effect” value (30.3 µM, […]) did it give?
A: The value was 9.843%.

Q: `Cc1ccc(CN2CCCn3nnc(COCC4CC4)c3C2)s1.O=C(O)C(F)(F)F` was tested. Which “Percent Effect” value (30 µM, 30.03 µM) did it give?
A: Its value is 22.43%.

Q: Which “Percent Effect” value (30.3 µM, […]) does the source give for `CN(C)CCCN(Cc1ccco1)Cc1ccnn1C1CCCCO1.O=C(O)CC(O)(CC(=O)O)C(=O)O` (centres undefined) here?
A: The value was -21.72%.

Q: For `O=C(O)C(F)(F)F.O=C(c1ccncc1)N1CCOC2(CCCN(c3nncs3)C2)C1` (centres undefined), which “Percent Effect” value (30.3 µM, […]) is on record?
A: The value was -64.64%.

Q: With `CN(C)S(=O)(=O)N1CCC(c2cccc(Cc3ccccc3Cl)n2)CC1` as the compound, how does the “Percent Effect” value (30.3 µM, […]) read?
A: Its value is -38.96%.

Q: Which results are given for `Cc1ccc(-c2nc(CN(Cc3cccs3)CC3CCCO3)no2)cc1` (centres undefined)?
A: Percent Effect (10 µM): -10.74%; Percent Effect (30.3 µM, […]): 9.515%

Q: With `Cc1ncoc1C(=O)N1C[C@H]2CCC[C@@]2(COCc2cccnc2)C1.O=C(O)C(F)(F)F` as the compound, how does the “Percent Effect” value (30 µM, 30.03 µM) read?
A: The value was 18.22%.

Q: With `Cn1nnc2c1CCN(CC1CC1)C2COCc1ccccc1.O=C(O)C(F)(F)F` (centres undefined) as the compound, how does the “Percent Effect” value (30 µM, 30.03 µM) read?
A: Its value is 17.54%.

Q: For `CO[C@@H]1CC[C@H]2[C@H]1OCCN2Cc1ccc(F)c(F)c1.O=C(O)C(F)(F)F`, which “Percent Effect” value (30.3 µM, […]) is on record?
A: The value was -7.78%.

Q: For `CC(C)NC(=O)N1CCOC2(CCCN(c3ncccc3F)C2)C1.O=C(O)C(F)(F)F` (centres undefined), which “Percent Effect” value (30.3 µM, […]) is on record?
A: The value was -41.85%.

Q: How did the “Percent Effect” value (30.3 µM, […]) turn out when `CC(C)N1CCCC1c1cc(CO)[nH]n1.O=CO` (centres undefined) was run?
A: The value was -7.818%.

Q: For `Cc1ccc(-c2cc(-c3c(C)nn(CCO)c3C)c(C#N)c(N)n2)cc1`, which “Percent Effect” value (30.3 µM, […]) is on record?
A: Its value is 33.48%.

Q: Which “Percent Effect” value (30 µM, 30.03 µM) does the source give for `O=C(Cc1ccccn1)N1CCC2(CC1)CC(Oc1ccccn1)CO2.O=C(O)C(F)(F)F.O=C(O)C(F)(F)F` (centres undefined) here?
A: Its value is 23.31%.

Q: How did the “Percent Effect” value (30.3 µM, […]) turn out when `Cc1nc(CN2CCC3(CCN(c4cnn(C)c4)C3=O)C2)cs1.O=C(O)C(F)(F)F` (centres undefined) was run?
A: Its value is -7.553%.

Q: Which “Percent Effect” value (30.3 µM, […]) does the source give for `Cc1n[nH]cc1CNC1(Cc2ccc(Br)cc2)CCCCC1` here?
A: The value was 80.83%.

Q: How did the “Percent Effect” value (30.3 µM, […]) turn out when `Cc1ccccc1-c1cc(NC(=O)NC2CC2)n(CCO)n1` was run?
A: The value was 80.61%.
